Source: PubChem BioAssay
Shown is part of a subset that was picked to be rich in hits.
TDP1 cell CPT = qHTS for Inhibitors of human tyrosyl-DNA phosphodiesterase 1 (TDP1): qHTS in cells in presence of CPT | Potency, µM (highest dose often 46.2 µM), without a hit: at the top dose activity change, negative = growth inhibition, actives largely listed as inhibitors | AID 686979, 2013 | chicken DT40 Tdp1-/-;hTDP1 cells + 20 nM CPT, ATP luminescence, 48 h | 12% of 420,000 active; also: potency is read from the fitted curve at half-maximal effect; nearly all actives have a fitted effect of over 55% in size
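Chicken DT40 Tdp1-/- cells complemented with human TDP1, 400 cells/well, exposed to compounds plus 20 nM camptothecin for at least 48 h at 37 C; viability read as ATP content by CellTiter-Glo luminescence.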
ALOX12 inh = Primary qHTS assay for inhibitors of human arachidonate 12S-lipoxygenase (ALOX12): Round 2 | Polyunsaturated fatty acid lipoxygenase ALOX12 (Homo sapiens), P18054 | purified 12hLO, xylenol orange hydroperoxide absorbance | Potency, µM (top dose mostly 108 µM), inactives show at the top dose activity change, negative = inhibition, actives largely listed as inhibitors | 1.1% of 580,000 active | AID 1671190, 2021; also: potency is read from the fitted curve at half-maximal effect
Target sequence (P18054 whole entry, looked up): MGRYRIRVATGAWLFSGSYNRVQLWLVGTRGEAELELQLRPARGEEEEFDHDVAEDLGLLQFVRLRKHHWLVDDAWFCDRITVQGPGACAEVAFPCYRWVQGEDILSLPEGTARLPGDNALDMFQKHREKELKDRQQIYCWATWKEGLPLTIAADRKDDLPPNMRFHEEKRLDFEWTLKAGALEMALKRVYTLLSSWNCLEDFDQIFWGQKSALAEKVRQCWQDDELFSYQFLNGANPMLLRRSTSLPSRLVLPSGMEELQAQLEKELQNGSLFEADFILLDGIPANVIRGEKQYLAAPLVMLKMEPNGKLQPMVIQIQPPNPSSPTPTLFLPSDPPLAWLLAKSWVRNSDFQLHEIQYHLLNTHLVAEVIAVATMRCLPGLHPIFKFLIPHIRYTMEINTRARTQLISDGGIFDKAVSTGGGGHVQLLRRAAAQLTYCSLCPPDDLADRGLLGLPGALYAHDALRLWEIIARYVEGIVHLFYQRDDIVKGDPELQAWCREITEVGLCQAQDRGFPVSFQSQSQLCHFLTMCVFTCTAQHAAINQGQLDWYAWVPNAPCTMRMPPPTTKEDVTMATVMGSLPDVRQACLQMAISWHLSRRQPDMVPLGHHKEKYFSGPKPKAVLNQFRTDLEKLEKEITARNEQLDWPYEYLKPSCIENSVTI
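Hydroperoxide product was detected by ferrous iron/xylenol orange as the 573 to 405 nm absorbance ratio. Arachidonic acid at 40 uM (final) was turned over for 30 min at room temperature by 150 nM human 12hLO, pH 7.0 Hepes buffer, after 15 min compound preincubation.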
HT1080 IDH1KD tx = qHTS for induction of synthetic lethality in tumor cells producing 2HG: qHTS for the HT-1080-IDH1KD cell line; Potency, µM (top dose mostly 46.1 µM), for inactives: at the top dose activity, negative = toxicity, most hits filed as cytotoxic; 2% of 360,000 active; HT-1080 IDH1 knockdown viability, ATP luminescence, 48 h;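 also: potency is read from the fitted curve at half-maximal effect; 0% = DMSO wells and -100% = cell-free medium wells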
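After a 2 h attachment period, IDH1KD HT-1080 cells took pin-transferred compound for 48 h at 37 °C; ATP-based luminescence after 10 min room-temperature reagent incubation reported viability.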
DT40 TDP1 no CPT = qHTS for Inhibitors of human tyrosyl-DNA phosphodiesterase 1 (TDP1): qHTS in cells in absence of CPT; Potency, µM (top dose mostly 46.2 µM), inactives show at the highest dose activity change, negative = growth inhibition, actives largely listed as inhibitors; DT40 Tdp1-/- hTDP1 cells, no CPT, ATP luminescence, 48 h; 15% of 420,000 active; also: potency is read from the fitted curve at half-maximal effect; nearly all actives have a fitted effect of over 55% in size
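No-CPT arm: Tdp1-/-;hTDP1 DT40 cells (400/well) plus compounds, incubated ≥48 hr at 37 °C. Readout CellTiter-Glo luminescence.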
IL1B secr inh = qHTS for Inhibitors of Inflammasome Signaling: IL-1-beta AlphaLISA Primary Screen. 4.7% of 360,000 active. AID 743279, 2014. activity change, % at 57.5 µM. THP-1 LPS/ATP IL-1B secretion, AlphaLISA, 16 h; stronger effect = lower value; in the data active = activity change below about -50%; inconclusive = mostly about -30% to -49%
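THP-1 cells pretreated 1 hr with compounds (up to 57.5 uM final), then stimulated with LPS (250 ng/mL final) plus ATP (1.25 mM final); secreted IL-1B measured by AlphaLISA after 16 hr, decreased signal indicating inhibition.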
HT1080-NT tox = qHTS for induction of synthetic lethality in tumor cells producing 2HG: qHTS for the HT-1080-NT fibrosarcoma cell line; HT-1080-NT fibrosarcoma viability, CellTiter-Glo ATP luminescence, 48 h; 1.6% of 360,000 active; Potency, µM (series often up to 46.1 µM), inactives show at the highest dose activity, negative = less viability, hits mostly cytotoxic;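 also: NT is the 2HG producing partner of a matched IDH1 knockdown line; potency is read from the fitted curve at half-maximal effect; 0% = DMSO-treated cells and -100% = media-only wells without cells; nearly all actives have a fitted effect of over 55% in size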
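750 cells/well, RPMI + 5% FBS; 2 h settle, compound pin-transfer, 48 h at 37 degrees C. CellTiter-Glo 10 min RT, luminescence. Normalized to DMSO and media-only wells.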
* hit, by the source's call; ? = inconclusive; . = no result shown; [ ] = dose if it differs, or a comment. Unless noted, calls follow the shape of the dose curve; as a rule, active = well fitted curve in the direction sought with a large enough effect; inconclusive = small, poorly fitted or top-dose-only effect, or another doubt; inactive = no such curve, though single readings can be large; an effect the other way counts as inactive or inconclusive. Unless noted, % is scaled to controls: 0 for no effect and ±100 for the full control effect.

SMILES	TDP1 cell CPT	ALOX12 inh	HT1080 IDH1KD tx	DT40 TDP1 no CPT	IL1B secr inh	HT1080-NT tox
COc1ccc(C(=O)Oc2cc(C)ccc2C)cc1I	.	2%	.	.	.	.
C/C(=N\O)c1ccc(OCCOc2ccc(/C(C)=N/O)cc2)cc1	.	13%	.	.	.	.
CCN(CC)C(=O)[C@H]1C[C@H](CC(=O)NCCCn2ccnc2)C(=O)N2CCc3c([nH]c4ccc(Cl)cc34)[C@]12C	?	47%	-2%	?	-2	-2%
Clc1cccc(-n2ncc3c(N4CCN(Cc5ccccc5)CC4)ncnc32)c1	23µM*	?	.	?	.	.
COc1ccc(CN(C)C(=O)C2(c3ccc(Cl)cc3)CCOCC2)cc1	.	4%[6.33 µM]	.	.	.	.
Cc1ccccc1CCNC(=O)Cn1cc(C(N)=O)c2ccccc21	.	21%	.	.	.	.
Cc1ccc(NC(=O)CN2CCc3ccccc3C2)cc1S(=O)(=O)N(C)C	?	-18%	2%	23µM*	18	11%
CCOC(=O)c1c(-c2ccccc2)oc2ccc(O)c(CN3CCN(C)CC3)c12	2.1µM*	?	?	2.3µM*	.	?
COc1ccccc1OC1(C(=O)O)CCN(c2ncnc3[nH]ccc23)CC1	.	94%	.	.	.	.
O=C(Nc1ccccc1-c1ccccc1)C1CCCC1	6.5µM*	20%	?	6.5µM*	12	?
COc1cc(Cn2c3ccc(NC(=O)CCc4ccccc4)cc3c(=O)n2C)ccc1F	6.5µM*	?	?	2.9µM*	40	?
CN(C)CCCN(C(=O)c1ccc2c(c1)CCCC2)c1nc2c(F)cccc2s1	21µM*	?	0%	23µM*	-62*	-17%
O=C1CN(C(=O)CCc2ncc(-c3ccc(Cl)cc3)o2)CCN1	.	17%	.	.	.	.
COCCn1c(C)cnc1CC1CCCN(C(=O)c2ccnn2C)C1 (stereo not drawn)	.	6%	.	.	.	.
O=C(O)c1ccc(/C=C/c2ccc3cccc(O)c3n2)cc1	-11%	-16%	-24%	18µM*	12	-10%
Cc1ccccc1CNC(=O)c1ccc(Cl)c([N+](=O)[O-])c1	?	13%	3%	?	.	1%
Fc1ccc(CCNC(=S)Nc2ccc(F)c(Cl)c2)cc1	18µM*	?	?	?	-83*	?
COc1ccccc1Nc1nnc(-c2cc3cccc(OC)c3oc2=O)s1	.	-24%	.	.	.	.
CCOC(=O)c1c(NC(=O)CN2CCOCC2)sc2c1CCCC2=O	-8%	8%	-6%	-14%	1	0%
Cc1cccc(NC(=O)c2oc3ccc(S(=O)(=O)N4CCOCC4)cc3c2C)c1C	?	9%	?	23µM*	-6	-2%[9.24 µM]
Cn1nnnc1SCCCNCc1cc(Cl)ccc1OCc1ccccc1	?	-10%	.	?	.	.
O=C(Nc1ccccc1)C1CCCCN1S(=O)(=O)c1ccccc1 (stereo not drawn)	-9%	-10%	-17%	?	9	-8%
c1ccc2sc(C3CCN(Cc4nnnn4Cc4ccc5c(c4)OCO5)CC3)nc2c1	?	-18%	-4%	18µM*	-4	-3%
O=C(Nc1ccc(NC2CCCCC2)cc1)c1nc(Cl)ccc1Cl	.	-6%	.	.	.	.
Cc1ccc(-n2c(SCc3nc(-c4ccc(Cl)cc4)no3)nnc2-c2ccncc2)cc1	15µM*	-14%	.	16µM*	.	.
SMILES	TDP1 cell CPT	ALOX12 inh	HT1080 IDH1KD tx	DT40 TDP1 no CPT	IL1B secr inh	HT1080-NT tox
O=C(O)C[C@@H]1CCN(C(=O)Nc2ccccc2)C[C@@H]1CCN1CCC(n2c(=O)[nH]c3ccccc32)CC1	.	8%	.	.	.	.
CCC(C)N(CCNC(=O)c1ccc2c(c1)NC(=O)c1ccccc1S2)C1CCCCC1 (stereo not drawn)	15µM*	-27%	?	2.9µM*	-86*	?
COc1ccccc1N1CCN(C(=O)c2cc(-c3ccc(C)cc3)on2)CC1	?	-9%	-5%	?	-1	-4%
O=C(Cc1ccccc1O)NCc1cccnc1Oc1ccc(F)cc1F	.	6%	.	.	.	.
CCN(CC)c1ccc(CNC(=O)c2scnc2C)cn1	.	-3%	.	.	.	.
COc1ccc(CCC(=O)NCCc2csc(-c3cccc(C)c3)n2)cc1	?	-9%	.	?	.	.
Cn1c(COc2ccc(C(C)(C)C)cc2)nnc1SCc1ccc(F)cc1	.	-21%	.	.	.	.
Cc1ccc(NC(=O)CCC(=O)N/N=C/c2ccc([N+](=O)[O-])o2)cc1C	?	-26%	-1%	?	9	?
N#Cc1ccc(N2CCC(C(=O)NCCc3cccs3)CC2)nc1	.	11%	.	.	.	.
CCCC1=Nc2cc(C(=O)NCCCN3CCN(C)CC3)ccc2Sc2ccccc21	?	-3%	0%	?	-8	?
O=[N+]([O-])c1cc(NS(=O)(=O)c2ccc(Br)s2)c(F)cc1F	.	-18%	.	.	.	.
Cc1ccc(NC(=O)CN(C)C(=O)COc2ccccc2-c2ccccc2)cc1	-29%	-19%	?	15µM*	-65*	?
O=C(/C=C/c1ccco1)Nc1ccccc1N1CCCC1	?	-14%	-8%	?	-7	-10%
COc1cc(C2C3=C(COC3=O)Oc3cc4c(cc32)OCO4)cc(OC)c1OC (stereo not drawn)	0.18µM*	-17%	?	0.15µM*	29	0.1µM*
Cc1cccc(C)c1NC(=O)CSc1nc(C)c(CC(=O)c2ccc(Br)cc2)c(C)c1C#N	21µM*	0%	14%	?	24	34%
Cc1cc(C)c(OCC(=O)Nc2ccc3oc(C)nc3c2)c(C)c1	.	4%	.	.	.	.
O=C(NNC(=O)c1cc(-c2ccc(Cl)cc2Cl)nc2ccccc12)Nc1ccccc1	?	5%	?	21µM*	-64*	?
COc1ccccc1-n1cnnc1SC(C)C(=O)c1ccc(F)cc1 (stereo not drawn)	.	-25%	.	.	.	.
O=C(C[C@@H]1C/C=C\C[C@H](NC(=O)OCC2c3ccccc3-c3ccccc32)C(=O)OC[C@@H]2CCCN2C1=O)N[C@@H](CO)Cc1ccccc1	18µM*	-7%	2%	18µM*	15	0%
COC(=O)c1ccccc1NC(=O)c1cnn2c(C(F)F)cc(C3CC3)nc12	?	0%	?	15µM*	-9	?
COC(=O)COCC(=O)NC[C@@H]1C=C(C)[C@H](CC(=O)NCc2ccc(F)cc2)C[C@H]1C(C)C	.	-4%	.	.	.	.
C=CCOC(=O)c1sc(NC(=O)c2ccc(OC)cc2)nc1C	12%	-5%	1.8µM*	6%	-2	?
CN(C)c1ccc(-c2n[nH]c(=S)n2-c2ccccc2)cc1	1%	?	-4%	-16%	12	0%
